Results published in PubChem BioAssay AID2599 (Sanford-Burnham Center for Chemical Genomics, 2010).
Among all 330,000 compounds or so, about 5,800 (1.8%) were called active. The entries come from a sample that favours actives as a whole. Values without a mark were called inactive.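 Rule for the calls: active = inhibition above about 50% at the single tested dose (limit read from the data); inactive = the rest.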

Molecular target: Sentrin-specific protease 6 (Homo sapiens) (UniProt Q9GZR1)
Experiment: SENP6 protease inhibitors, primary screen, biochemical, luminescence, uHTS (AID 2599);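 note: plate controls were DMSO wells with enzyme for no effect and DMSO wells lacking enzyme for full effect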
Conditions: Recombinant SENP6 catalytic domain, aminoluciferin luminescence; at 10 µM; active compounds read high

Sequence of Sentrin-specific protease 6 (Homo sapiens) (Q9GZR1 628-1112 limits assumed): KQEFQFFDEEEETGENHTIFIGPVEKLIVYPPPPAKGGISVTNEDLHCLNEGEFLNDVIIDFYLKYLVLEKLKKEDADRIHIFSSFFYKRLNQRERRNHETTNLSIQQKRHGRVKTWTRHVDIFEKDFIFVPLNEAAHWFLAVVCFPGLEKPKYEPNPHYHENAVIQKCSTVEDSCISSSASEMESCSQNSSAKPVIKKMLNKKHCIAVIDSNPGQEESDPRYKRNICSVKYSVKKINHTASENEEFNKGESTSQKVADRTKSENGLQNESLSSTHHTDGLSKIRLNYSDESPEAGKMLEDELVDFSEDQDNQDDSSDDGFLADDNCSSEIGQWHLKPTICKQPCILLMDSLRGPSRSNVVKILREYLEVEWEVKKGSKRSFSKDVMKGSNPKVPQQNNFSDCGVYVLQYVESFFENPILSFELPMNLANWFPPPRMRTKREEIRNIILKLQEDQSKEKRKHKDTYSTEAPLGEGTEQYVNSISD

How did the inhibition turn out when `Cc1ccc(C(=O)c2c(NC(=O)c3ccccc3)sc(C)c2C)cc1` was run?
Its inhibition is -6.69%.

With `CCOC(=O)/C(C#N)=C/c1ccc(N2CCN(Cc3ccccc3)CC2)cc1` as the compound, how does the inhibition read?
Its inhibition is -1.35%.

With `CSc1ccc(/C=N\NC(=O)CC(=O)NC(C)C)cc1` as the compound, how does the inhibition read?
Its inhibition is -5.21%.

How did the inhibition turn out when `CCc1ccc(N(C(=O)c2csnn2)C(C(=O)NC2CCCCC2)c2cccnc2)cc1` (configuration not stated) was run?
Its inhibition is -39%.

With `c1ccc(CN=C2Nc3ccccc3CS2)nc1` as the compound, how does the inhibition read?
The inhibition was 52.5% (active).

How did the inhibition turn out when `COc1cc(SC)ccc1C(=O)NCCOc1ccccc1Cl` was run?
The inhibition was 13.4%.

Which inhibition does the source give for `Cc1cccc(Nc2nc3c(S(=O)(=O)c4ccccc4)nnn3c3ccccc23)c1C` here?
The inhibition was -2.12%.

`Nc1[nH][nH]c(=O)c1N=Nc1ccc2c(c1)OCO2` was tested. Which inhibition did it give?
The inhibition was 51.5% (active).

With `Cc1cccc(NC(=O)CSCC(=O)Nc2nnc(C3CC3)s2)c1` as the compound, how does the inhibition read?
The inhibition was -3.73%.

Which inhibition does the source give for `O=C(COc1ccc([N+](=O)[O-])cc1Cl)Nc1ccc2[nH]c(=O)[nH]c2c1` here?
Its inhibition is -8.3%.

Which inhibition does the source give for `Cc1ccc(-c2nc(-c3cccnc3)sc2CC(=O)Nc2ccc(C)c(Cl)c2)cc1` here?
The inhibition was -22%.

Which inhibition does the source give for `COc1cccc(NC(=O)COC(=O)c2ccc3ccccc3n2)c1` here?
The inhibition was -3.74%.

For `Cc1cnc(NC(=O)c2ccccn2)s1`, which inhibition is on record?
Its inhibition is 88.5% (active).

How did the inhibition turn out when `N=c1c2c3c(sc2ncn1N)CCCCC3` was run?
Its inhibition is -21.7%.

`COc1ccc(-c2cc3ccc(OCc4nn[nH]n4)cc3oc2=O)cc1` was tested. Which inhibition did it give?
The inhibition was 68.8% (active).

How did the inhibition turn out when `Cc1ccc(C(=O)N/N=C\c2cc(Br)c(Br)o2)cn1` was run?
Its inhibition is 66% (active).

Which inhibition does the source give for `Cc1cc(NC(=O)Nc2ccccc2[N+](=O)[O-])no1` here?
The inhibition was 54% (active).

How did the inhibition turn out when `Cc1nn2c(NCCN(C)C)c3c(nc2c1-c1ccccc1)CCC3` was run?
The inhibition was -33.9%.

`CC1CN(C(=S)SCC(=O)c2ccccc2)CC(C)O1` (configuration not stated) was tested. Which inhibition did it give?
Its inhibition is -20.8%.

`O=C(NCc1ccccc1CN1CCCC1)c1cccc(S(=O)(=O)Nc2ccc(F)cc2)c1` was tested. Which inhibition did it give?
The inhibition was 18.3%.

`Cc1cnc(CN(C)C(=O)C2CCC(=O)N(CCc3cccc(F)c3)C2)[nH]1` (configuration not stated) was tested. Which inhibition did it give?
Its inhibition is 13.7%.

`Cc1nnc(CN(C)Cc2cn[nH]c2-c2ccc(-c3ccccc3)cc2)o1` was tested. Which inhibition did it give?
The inhibition was -1.7%.

Which inhibition does the source give for `Nc1c(N(CCCO)C(=O)C2CCCC2)c(=O)[nH]c(=O)n1Cc1ccccc1` here?
The inhibition was -9.42%.

For `N#Cc1ccccc1NC(=O)c1ccc2c(c1)OCO2`, which inhibition is on record?
Its inhibition is -12.5%.

Which inhibition does the source give for `c1ccc(-c2noc(-c3cccs3)n2)nc1` here?
The inhibition was 92% (active).

Which inhibition does the source give for `COc1ccc(OC)c(/C=C/C(=O)c2ccc3c(c2)OCO3)c1` here?
Its inhibition is -8.22%.

`CS(=O)(=O)N(CC(=O)NC1CCCC1)Cc1ccc(F)cc1` was tested. Which inhibition did it give?
The inhibition was -6.07%.

Which inhibition does the source give for `O=Cc1ccc(Oc2cccc(C(F)(F)F)c2)nc1` here?
The inhibition was 7.02%.

`CC(C(=O)NC1CCCCC1)N1C(=O)c2cccc3cccc1c23` (configuration not stated) was tested. Which inhibition did it give?
The inhibition was -3.48%.

With `CN(Cc1nc2ccccc2s1)C(=O)c1ccc(F)cc1` as the compound, how does the inhibition read?
The inhibition was 2.3%.

Which inhibition does the source give for `COc1cccc(C(=O)Nc2ccc(N3CCCC3)cc2)c1` here?
The inhibition was 97.6% (active).

`O=C1COc2ccc(S(=O)(=O)Nc3ccc(OC(F)(F)F)cc3)cc2N1` was tested. Which inhibition did it give?
The inhibition was -6.08%.

`O=C(Nc1ccncc1)c1ccccc1[N+](=O)[O-]` was tested. Which inhibition did it give?
The inhibition was -15.3%.

`CCn1nccc1C(=O)Nc1ccc(Cl)c(Cl)c1` was tested. Which inhibition did it give?
Its inhibition is 76.6% (active).

For `Cc1sc2ncn(CC(=O)NCCCC(=O)NCc3ccc(F)cc3)c(=O)c2c1C`, which inhibition is on record?
Its inhibition is -35.1%.

With `COc1ccc(CCNC(=O)CCNS(=O)(=O)c2cc(Br)cnc2N)cc1OC` as the compound, how does the inhibition read?
Its inhibition is -5.77%.

How did the inhibition turn out when `Oc1cc2c(cc1O)CN(C(=S)NCCc1ccc(Cl)cc1)CCC2` was run?
The inhibition was 1.23%.

Which inhibition does the source give for `O=C(/C=C/c1cnc2ccccc2n1)NC1CCCCCC1` here?
The inhibition was -2.57%.

How did the inhibition turn out when `COc1ccc(C(=O)NC(=S)Nc2ccc(Cl)cn2)cc1OC` was run?
Its inhibition is -0.015%.

Which inhibition does the source give for `CCc1cccc(NC(=O)COC(=O)C2CCN(c3ccc(C(F)(F)F)cn3)CC2)c1` here?
The inhibition was 33.7%.

With `C[C@@H]1CN([C@@H](C)CO)C(=O)c2cccc(NS(=O)(=O)c3ccc(F)cc3)c2O[C@H]1CN(C)C(=O)NC1CCCCC1` as the compound, how does the inhibition read?
The inhibition was -9.28%.

With `Cc1nc(NC(=O)c2ccc3c(c2)OCCO3)ccc1Br` as the compound, how does the inhibition read?
The inhibition was 70.9% (active).

With `CCCCCCC12CCC(C(=O)O)(CC1)CC2` as the compound, how does the inhibition read?
The inhibition was -27.4%.

For `CSCCC(NC(=O)COc1ccccc1)C(=O)Nc1ccc(C)cc1` (configuration not stated), which inhibition is on record?
The inhibition was -14.9%.

Which inhibition does the source give for `O=C(Nc1nccs1)C1CCN(S(=O)(=O)c2ccc(Cl)c(C(F)(F)F)c2)CC1` here?
Its inhibition is -4.6%.

With `CCOc1ccc(NC(=O)COc2ccc(S(=O)(=O)N3CCCC3)cc2)cc1` as the compound, how does the inhibition read?
Its inhibition is -19.8%.

With `Cc1c(Cl)c([N+](=O)[O-])nn1CC(=O)NCC1CCCO1` (configuration not stated) as the compound, how does the inhibition read?
The inhibition was -2.16%.

With `COc1ccccc1N=C(C)C1=C(O)COC1=O` as the compound, how does the inhibition read?
Its inhibition is -35%.

For `CCOc1ccc(CN2CCN(Cc3ccc4cc(F)ccc4n3)CC2CCO)cc1` (configuration not stated), which inhibition is on record?
Its inhibition is 9.04%.

`COc1ccc(C(C)=O)cc1COC(=O)Cn1cnc2ccccc2c1=O` was tested. Which inhibition did it give?
The inhibition was -0.874%.

For `O=C(NCC(c1ccco1)N1CCc2ccccc2C1)c1ccccc1Cl` (configuration not stated), which inhibition is on record?
The inhibition was -27.1%.

Which inhibition does the source give for `CC(C)(C)NC(=O)Cn1c(SCC(=O)Nc2nccs2)nc2ccccc21` here?
Its inhibition is 1.04%.
